The whole screen tested about 5,500 compounds, of which about 2,000 (36%) were called active. Another 18% or so got no clear call; they are omitted. Cut-off read from the data, not from the text of the source: active = normalized growth mostly below about 0.91 (no sharp cut-off); inconclusive = no clear call, values can overlap the other calls; inactive = mostly above about 0.92. The list shows a part of the results.
Assay: chemical genetic growth profiling, strain panel (AID 1159580);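 note: tested at 20 µM; growth read once vehicle control cultures reached saturation at 30 °C; 1 = growth at the plate median or of vehicle wells; lower values mean less growth of the strain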
Details: S. cerevisiae deletion strains, growth OD

Measured: normalized growth

COc1cccc2c(C)cc(=O)[nH]c12
inactive: locus YAL021C, strain ccr4, stronger effect = lower value 1.01 | locus YAL026C, strain drs2, stronger effect = lower value 0.972 | locus YAL030W, strain snc1, stronger effect = lower value 0.977 | locus YBL061C, strain skt5, stronger effect = lower value 0.938 | locus YBR009C, strain hhf1, stronger effect = lower value 0.938 | locus YBR021W, strain FUR4, stronger effect = lower value 1.07 | locus YBR023C, strain chs3, stronger effect = lower value 0.928 | locus YBR171W, strain sec66, stronger effect = lower value 0.963 | locus YBR229C, strain ROT2, stronger effect = lower value 0.969 | locus YBR279W, strain paf1, stronger effect = lower value 0.987 | locus YCL011C, strain gbp2, stronger effect = lower value 0.924 | locus YCL016C, strain dcc1, stronger effect = lower value 0.949 | locus YCL029C, strain bik1, stronger effect = lower value 0.932 | locus YCL061C, strain MRC1, stronger effect = lower value 0.956 | locus YCL069W, strain vba3, stronger effect = lower value 0.98 | locus YCR088W, strain abp1, stronger effect = lower value 0.972 | locus YDL005C, strain med2, stronger effect = lower value 0.992 | locus YDL035C, strain GPR1, stronger effect = lower value 0.958 | locus YDL040C, strain nat1, stronger effect = lower value 0.972 | locus YDL074C, strain BRE1, stronger effect = lower value 0.853 | locus YDL101C, strain DUN1, stronger effect = lower value 0.941 | locus YDL134C, strain PPH21, stronger effect = lower value 0.961 | locus YDL185W, strain tfp1, stronger effect = lower value 0.933 | locus YDR001C, strain nth1, stronger effect = lower value 0.957 | locus YDR069C, strain doa4, stronger effect = lower value 0.971 | locus YDR137W, strain rgp1, stronger effect = lower value 0.847 | locus YDR159W, strain sac3, stronger effect = lower value 0.862 | locus YDR162C, strain NBP2, stronger effect = lower value 0.881 | locus YDR297W, strain sur2, stronger effect = lower value 0.974 | locus YDR318W, strain mcm21, stronger effect = lower value 0.949 | locus YDR334W, strain swr1, stronger effect = lower value 0.978 | locus YDR335W, strain msn5, stronger effect = lower value 0.941 | locus YDR388W, stronger effect = lower value 0.929 | locus YEL003W, strain gim4, stronger effect = lower value 0.971 | locus YEL037C, strain rad23, stronger effect = lower value 0.974 | locus YEL061C, strain CIN8 (second series), stronger effect = lower value 0.969 | locus YEL061C, strain CIN8, stronger effect = lower value 0.963 | locus YER015W, strain faa2, stronger effect = lower value 0.986 | locus YER016W, strain bim1, stronger effect = lower value 0.953 | locus YER110C, stronger effect = lower value 0.946 | locus YER111C, strain swi4, stronger effect = lower value 0.977 | locus YER155C, strain BEM2, stronger effect = lower value 0.946 | locus YER167W, strain BCK2, stronger effect = lower value 0.947 | locus YFR010W, strain ubp6, stronger effect = lower value 0.975 | locus YGL078C, strain dbp3, stronger effect = lower value 0.962 | locus YGL167C, strain pmr1, stronger effect = lower value 0.982 | locus YGL173C, strain kem1, stronger effect = lower value 0.962 | locus YGL227W, strain vid30, stronger effect = lower value 0.961 | locus YGL248W, strain PDE1, stronger effect = lower value 0.919 | locus YGR078C, strain PAC10, stronger effect = lower value 0.904 | locus YGR252W, strain gcn5, stronger effect = lower value 0.874 | locus YHR013C, strain ard1, stronger effect = lower value 0.848 | locus YHR027C, strain rpn1, stronger effect = lower value 0.984 | locus YHR030C, strain SLT2, stronger effect = lower value 0.945 | locus YHR079C, strain IRE1 (second series), stronger effect = lower value 0.933 | locus YHR094C, strain hxt1, stronger effect = lower value 0.953 | locus YHR129C, strain ARP1, stronger effect = lower value 0.936 | locus YIL066C, strain RNR3, stronger effect = lower value 0.929 | locus YIL073C, strain SPO22, stronger effect = lower value 0.812 | locus YIL125W, strain kgd1, stronger effect = lower value 0.96 | locus YIR030C, strain dcg1, stronger effect = lower value 0.954 | locus YJL092W, strain hpr5, stronger effect = lower value 0.972 | locus YJL095W, strain BCK1 (second series), stronger effect = lower value 0.965 | locus YJL115W, strain asf1, stronger effect = lower value 0.981 | locus YJL129C, strain trk1, stronger effect = lower value 0.966 | locus YJL134W, strain LCB3, stronger effect = lower value 0.968 | locus YJL154C, strain vps35, stronger effect = lower value 0.979 | locus YJL164C, strain tpk1, stronger effect = lower value 0.949 | locus YJL168C, strain set2, stronger effect = lower value 0.948 | locus YJL187C, strain SWE1 (second series), stronger effect = lower value 0.908 | locus YJL187C, strain SWE1, stronger effect = lower value 0.989 | locus YJR043C, strain POL32, stronger effect = lower value 0.885 | locus YKL068W, stronger effect = lower value 0.951 | locus YKL085W, strain MDH1 (second series), stronger effect = lower value 0.941 | locus YKL085W, strain MDH1, stronger effect = lower value 0.941 | locus YKL160W, strain elf1, stronger effect = lower value 0.944 | locus YKR026C, strain gcn3, stronger effect = lower value 0.972 | locus YKR091W, strain srl3, stronger effect = lower value 0.981 | locus YLL026W, stronger effect = lower value 0.952 | locus YLL041C, strain sdh2, stronger effect = lower value 0.956 | locus YLR027C, strain aat2, stronger effect = lower value 0.955 | locus YLR039C, strain RIC1, stronger effect = lower value 0.697 | locus YLR058C, strain SHM2, stronger effect = lower value 0.94 | locus YLR102C, strain apc9, stronger effect = lower value 0.942 | locus YLR221C, strain rsa3, stronger effect = lower value 0.949 | locus YLR258W, strain gsy2, stronger effect = lower value 0.941 | locus YLR262C, strain YPT6 (second series), stronger effect = lower value 0.887 | locus YLR262C, strain YPT6, stronger effect = lower value 0.732 | locus YLR268W, strain sec22, stronger effect = lower value 0.9 | locus YLR320W, strain mms22, stronger effect = lower value 0.94 | locus YLR342W, strain FKS1 (second series), stronger effect = lower value 0.838 | locus YLR342W, strain FKS1, stronger effect = lower value 0.957 | locus YLR357W, strain rsc2, stronger effect = lower value 0.974 | locus YLR370C, strain arc18, stronger effect = lower value 0.932 | locus YLR384C, strain iki3, stronger effect = lower value 0.981 | locus YML016C, strain PPZ1, stronger effect = lower value 0.958 | locus YML032C, strain rad52, stronger effect = lower value 0.948 | locus YML124C, strain tub3, stronger effect = lower value 0.952 | locus YMR058W, strain fet3, stronger effect = lower value 0.955 | locus YMR078C, strain ctf18, stronger effect = lower value 0.937 | locus YMR125W, strain sto1, stronger effect = lower value 0.959 | locus YMR129W, stronger effect = lower value 0.958 | locus YMR205C, strain PFK2, stronger effect = lower value 0.958 | locus YMR223W, strain ubp8, stronger effect = lower value 0.942 | locus YMR231W, strain pep5, stronger effect = lower value 1 | locus YMR307W, strain GAS1, stronger effect = lower value 0.974 | locus YNL067W, strain RPL9B, stronger effect = lower value 0.875 | locus YNL209W, strain ssb2, stronger effect = lower value 0.991 | locus YNL248C, strain rpa49, stronger effect = lower value 0.968 | locus YNL250W, strain rad50, stronger effect = lower value 0.925 | locus YNL271C, strain bni1, stronger effect = lower value 0.955 | locus YNL298W, strain CLA4, stronger effect = lower value 0.978 | locus YNL307C, strain MCK1, stronger effect = lower value 0.91 | locus YNL322C, strain KRE1 (second series), stronger effect = lower value 0.977 | locus YNL322C, strain KRE1, stronger effect = lower value 0.971 | locus YNR049C, strain mso1, stronger effect = lower value 0.97 | locus YNR052C, strain pop2, stronger effect = lower value 0.986 | locus YOL012C, strain htz1 1.3 | locus YOL147C, strain pex11, stronger effect = lower value 0.945 | locus YOR001W, strain rrp6, stronger effect = lower value 0.954 | locus YOR061W, strain CKA2, stronger effect = lower value 0.965 | locus YOR069W, strain VPS5, stronger effect = lower value 0.965 | locus YOR070C, strain gyp1, stronger effect = lower value 0.965 | locus YOR080W, strain dia2, stronger effect = lower value 0.983 | locus YOR083W, strain WHI5, stronger effect = lower value 0.929 | locus YOR106W, strain vam3, stronger effect = lower value 0.938 | locus YOR136W, strain idh2, stronger effect = lower value 0.951 | locus YOR144C, strain elg1, stronger effect = lower value 0.964 | locus YOR265W, strain rbl2, stronger effect = lower value 0.966 | locus YOR290C, strain snf2, stronger effect = lower value 0.891 | locus YOR316C, strain cot1, stronger effect = lower value 0.937 | locus YPL051W, strain arl3, stronger effect = lower value 0.938 | locus YPL055C, strain LGE1, stronger effect = lower value 0.775 | locus YPL078C, strain atp4, stronger effect = lower value 0.896 | locus YPL106C, strain sse1, stronger effect = lower value 0.898 | locus YPL240C, strain hsp82, stronger effect = lower value 0.959 | locus YPL241C, strain CIN2, stronger effect = lower value 0.958 | locus YPR119W, strain clb2, stronger effect = lower value 0.937 | locus YPR141C, strain kar3, stronger effect = lower value 0.953 | locus YPR163C, strain tif3, stronger effect = lower value 0.933 | locus YPR167C, strain met16, stronger effect = lower value 0.959
active: locus YBR231C, strain swc5, stronger effect = lower value 0.909 | locus YDL192W, strain arf1, stronger effect = lower value 0.887 | locus YDR101C, strain arx1, stronger effect = lower value 0.908 | locus YDR195W, strain ref2 1.15 [resistant] | locus YDR392W, strain spt3, stronger effect = lower value 0.641 | locus YDR502C, strain sam2, stronger effect = lower value 0.875 | locus YER155C, strain BEM2 (second series), stronger effect = lower value 0.786 | locus YGL086W, strain mad1, stronger effect = lower value 0.889 | locus YGL240W, strain doc1, stronger effect = lower value 0.843 | locus YGL253W, strain hxk2, stronger effect = lower value 0.891 | locus YGR135W, strain pre9, stronger effect = lower value 0.887 | locus YHR142W, strain chs7, stronger effect = lower value 0.835 | locus YHR200W, strain rpn10, stronger effect = lower value 0.919 | locus YJL095W, strain BCK1, stronger effect = lower value 0.793 | locus YJL166W, strain qcr8, stronger effect = lower value 0.891 | locus YKL009W, strain mrt4, stronger effect = lower value 0.874 | locus YKR001C, strain vps1, stronger effect = lower value 0.802 | locus YLL001W, strain dnm1, stronger effect = lower value 0.893 | locus YLR330W, strain CHS5, stronger effect = lower value 0.896 | locus YLR371W, strain rom2, stronger effect = lower value 0.89 | locus YLR418C, strain cdc73, stronger effect = lower value 0.715 | locus YML120C, strain ndi1, stronger effect = lower value 0.911 | locus YMR263W, strain SAP30, stronger effect = lower value 0.855 | locus YNL071W, strain lat1, stronger effect = lower value 0.897 | locus YNL233W, strain BNI4, stronger effect = lower value 0.827 | locus YOL006C, strain TOP1, stronger effect = lower value 0.511 | locus YOR184W, strain ser1, stronger effect = lower value 0.847 | locus YOR270C, strain vph1, stronger effect = lower value 0.714 | strain wtn01, stronger effect = lower value 0.881

Source: PubChem BioAssay AID1159580 (chemical genetic matrix, 2015)
